Source: PubChem BioAssay AID1159580 (chemical genetic matrix, 2015)
“And” between values parts separate entries of the source, which are not always exact repeats. Equal values may be shown once. In all, about 5,500 compounds went through this assay and about 2,000 (36%) were called active. Roughly 18% stayed inconclusive and do not appear here. No stated cut-off is given here; in the data, active means normalized growth mostly below about 0.91 (no sharp cut-off); inconclusive means no clear call, values can overlap the other calls; inactive means mostly above about 0.92. Some of the results follow.

Experiment: chemical genetic growth profiling, strain panel (AID 1159580);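 further: tested at 20 µM; growth read once vehicle control cultures reached saturation at 30 °C; 1 = growth at the plate median or of vehicle wells; lower values mean less growth of the strain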
Conditions: S. cerevisiae deletion strains, growth OD

Measured: normalized growth

NC1C[C@H]1c1ccccc1 (stereo partly specified)
inactive: locus YAL013W, strain DEP1, active compounds read low 1.01 | locus YAL021C, strain ccr4, active compounds read low 1 | locus YAL026C, strain drs2, active compounds read low 0.985 | locus YAL030W, strain snc1, active compounds read low 0.985 | locus YBL061C, strain skt5, active compounds read low 0.991 | locus YBR009C, strain hhf1, active compounds read low 1 | locus YBR021W, strain FUR4, active compounds read low 0.983 | locus YBR023C, strain chs3, active compounds read low 0.983 | locus YBR171W, strain sec66, active compounds read low 0.978 | locus YBR229C, strain ROT2, active compounds read low 1 | locus YBR231C, strain swc5, active compounds read low 0.98 | locus YBR279W, strain paf1, active compounds read low 0.985 | locus YCL011C, strain gbp2, active compounds read low 0.977 | locus YCL016C, strain dcc1, active compounds read low 0.981 | locus YCL029C, strain bik1, active compounds read low 0.978 | locus YCL069W, strain vba3, active compounds read low 0.992 | locus YCR088W, strain abp1, active compounds read low 0.992 | locus YDL005C, strain med2, active compounds read low 0.953 | locus YDL035C, strain GPR1, active compounds read low 1.01 | locus YDL040C, strain nat1, active compounds read low 0.976 | locus YDL074C, strain BRE1, active compounds read low 0.999 | locus YDL101C, strain DUN1, active compounds read low 1 | locus YDL134C, strain PPH21, active compounds read low 1.01 | locus YDL185W, strain tfp1, active compounds read low 0.985 | locus YDL192W, strain arf1, active compounds read low 0.995 | locus YDR001C, strain nth1, active compounds read low 0.985 | locus YDR069C, strain doa4, active compounds read low 0.98 | locus YDR101C, strain arx1, active compounds read low 0.977 | locus YDR137W, strain rgp1, active compounds read low 0.986 | locus YDR150W, strain NUM1, active compounds read low 1 | locus YDR159W, strain sac3, active compounds read low 0.984 | locus YDR162C, strain NBP2, active compounds read low 1.01 | locus YDR195W, strain ref2 0.974 | locus YDR297W, strain sur2, active compounds read low 1 | locus YDR318W, strain mcm21, active compounds read low 0.972 | locus YDR334W, strain swr1, active compounds read low 0.993 | locus YDR335W, strain msn5, active compounds read low 0.997 | locus YDR388W, active compounds read low 0.979 | locus YDR392W, strain spt3, active compounds read low 0.991 | locus YDR502C, strain sam2, active compounds read low 0.979 | locus YEL003W, strain gim4, active compounds read low 0.993 | locus YEL037C, strain rad23, active compounds read low 0.989 | locus YEL061C, strain CIN8 (second series), active compounds read low 0.977 | locus YEL061C, strain CIN8, active compounds read low 1.01 | locus YER015W, strain faa2, active compounds read low 0.99 | locus YER016W, strain bim1, active compounds read low 1.01 | locus YER110C, active compounds read low 0.989 | locus YER111C, strain swi4, active compounds read low 0.959 | locus YER155C, strain BEM2 (second series), active compounds read low 0.976 | locus YER155C, strain BEM2, active compounds read low 0.995 | locus YER167W, strain BCK2, active compounds read low 1.01 | locus YFR010W, strain ubp6, active compounds read low 1.04 | locus YGL078C, strain dbp3, active compounds read low 0.973 | locus YGL086W, strain mad1, active compounds read low 0.988 | locus YGL167C, strain pmr1, active compounds read low 0.985 | locus YGL173C, strain kem1, active compounds read low 0.991 | locus YGL227W, strain vid30, active compounds read low 0.979 | locus YGL240W, strain doc1, active compounds read low 0.991 | locus YGL248W, strain PDE1, active compounds read low 1 | locus YGL253W, strain hxk2, active compounds read low 0.985 | locus YGR078C, strain PAC10, active compounds read low 0.989 | locus YGR135W, strain pre9, active compounds read low 0.974 | locus YGR229C, strain SMI1, active compounds read low 0.997 | locus YGR252W, strain gcn5, active compounds read low 0.919 | locus YHR013C, strain ard1, active compounds read low 0.962 | locus YHR027C, strain rpn1, active compounds read low 0.995 | locus YHR030C, strain SLT2, active compounds read low 1 and 0.953 | locus YHR079C, strain IRE1 (second series), active compounds read low 0.975 | locus YHR079C, strain IRE1, active compounds read low 0.983 | locus YHR094C, strain hxt1, active compounds read low 0.989 | locus YHR129C, strain ARP1, active compounds read low 1.01 | locus YHR142W, strain chs7, active compounds read low 0.967 | locus YHR200W, strain rpn10, active compounds read low 0.976 | locus YIL066C, strain RNR3, active compounds read low 1.01 | locus YIL073C, strain SPO22, active compounds read low 1.01 | locus YIL125W, strain kgd1, active compounds read low 0.986 | locus YIR030C, strain dcg1, active compounds read low 0.988 | locus YJL092W, strain hpr5, active compounds read low 0.992 | locus YJL095W, strain BCK1 (second series), active compounds read low 1 | locus YJL095W, strain BCK1, active compounds read low 1.01 and 0.965 | locus YJL115W, strain asf1, active compounds read low 0.976 | locus YJL129C, strain trk1, active compounds read low 0.963 | locus YJL134W, strain LCB3, active compounds read low 1 | locus YJL154C, strain vps35, active compounds read low 0.973 | locus YJL164C, strain tpk1, active compounds read low 0.999 | locus YJL166W, strain qcr8, active compounds read low 1.01 | locus YJL168C, strain set2, active compounds read low 0.983 | locus YJL187C, strain SWE1 (second series), active compounds read low 1.01 | locus YJL187C, strain SWE1, active compounds read low 0.992 | locus YJR043C, strain POL32, active compounds read low 0.995 | locus YJR066W, strain TOR1, active compounds read low 0.931
